The target of the assay is T1, GST-Co-NF-kB (Capsaspora owczarzaki, UniProt F1ARL5 200-546).
T1 sequence: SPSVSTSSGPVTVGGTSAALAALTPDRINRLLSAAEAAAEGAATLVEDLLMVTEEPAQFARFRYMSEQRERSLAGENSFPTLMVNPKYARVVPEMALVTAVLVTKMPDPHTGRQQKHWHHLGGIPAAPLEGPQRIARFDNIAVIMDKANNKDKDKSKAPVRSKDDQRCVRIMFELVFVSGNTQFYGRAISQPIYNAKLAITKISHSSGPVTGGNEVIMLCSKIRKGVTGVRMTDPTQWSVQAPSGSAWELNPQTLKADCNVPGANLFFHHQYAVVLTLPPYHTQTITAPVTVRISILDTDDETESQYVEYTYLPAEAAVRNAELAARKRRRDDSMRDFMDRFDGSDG
As to the kind of experiment: protein-binding microarray (PBM); PBM: ~300 nM protein, 6 mM HEPES pH 7.8, 80 mM KCl, 0.5 mM EDTA, 0.5 mM EGTA, 6% glycerol, 35 ng/ul poly-dIdC, 1% milk, 1 h, room temperature; Ap Aiptasia and Nv Nematostella (sea anemones) / Co Capsaspora / Aq Amphimedon (sponge) / Dm Drosophila / Hu human; RHD is the Rel homology domain; high values mean tight binding. The following applies: dsDNA, one strand shown.
In turn, “CCGATTAACATCATCAGGGAAAATGATGTTAATCGGGTCTTGATTCGCTTGACGCTGCTG” had a binding signal of 2.95 z-score.

“CCGATTAACATCAGGGACAAAAATGATGTTAATCGGGTCTTGATTCGCTTGACGCTGCTG” had a binding signal of 2.39 z-score.

In turn, “CCGATTAACATCAGGTCGGGAAATGATGTTAATCGGGTCTTGATTCGCTTGACGCTGCTG” came in with a binding signal of 3.1 z-score.

The sequence “CCGATTAACATCAATCGGGAAATTGATGTTAATCGGGTCTTGATTCGCTTGACGCTGCTG” came in with a binding signal of 2.19 z-score.

The sequence “CCGATTAACATCAGGGAAAAGGATGATGTTAATCGGGTCTTGATTCGCTTGACGCTGCTG” yielded a binding signal of 2.73 z-score.

“CCGATTAACATCAATTCCCGTACTGATGTTAATCGGGTCTTGATTCGCTTGACGCTGCTG”: the binding signal was determined as 2.55 z-score.

In the case of “CCGATTAACATCAGATTTCTCCCTGATGTTAATCGGGTCTTGATTCGCTTGACGCTGCTG”, the binding signal is 2.92 z-score.

“CCGATTAACATCAATTTACCCACTGATGTTAATCGGGTCTTGATTCGCTTGACGCTGCTG” displayed a binding signal of 2.34 z-score.

Regarding “CCGATTAACATCAACTGGGAAAATGATGTTAATCGGGTCTTGATTCGCTTGACGCTGCTG”, the binding signal came to 3.52 z-score.

Sequence “CCGATTAACATCAAGCGTTTCCCTGATGTTAATCGGGTCTTGATTCGCTTGACGCTGCTG” displayed a binding signal of 2.62 z-score.

For the sequence “CCGATTAACATCACTTTCCCAAATGATGTTAATCGGGTCTTGATTCGCTTGACGCTGCTG”, the binding signal amounted to 2.28 z-score.

“CCGATTAACATCATCTGGGAAAATGATGTTAATCGGGTCTTGATTCGCTTGACGCTGCTG” came in with a binding signal of 3.73 z-score.

Turning to “CCGATTAACATCAGGGACGGAAATGATGTTAATCGGGTCTTGATTCGCTTGACGCTGCTG”, the binding signal came to 2.07 z-score.

Regarding “CCGATTAACATCAGGGAAAAGAATGATGTTAATCGGGTCTTGATTCGCTTGACGCTGCTG”, the binding signal came out at 2.97 z-score.
